Bioassay records deposited in PubChem by National Center for Advancing Translational Sciences (NCATS).
Nrf2 inh: Nrf2 pathway inhibition. AID 504444. 2.1% of 360,000 active. A549 ARE-Fluc reporter, luciferase luminescence, 18-24 h. Potency, µM (doses to about 46 µM), most hits filed as inhibitors; also: nearly all actives have a fitted effect of over 60% in size
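Concentration-response testing used A549 ARE_Fluc cells at 5000 cells/well. Following an 18-24 h compound incubation, viability was read by fluorescence (Ex 405/Em 525) and luciferase output by luminescence.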
Nrf2 ARE act: activates Nrf2 signaling; AREc32 ARE-luciferase reporter (MCF7-derived line), luminescence, 24 h; Potency, µM (series often up to 46.1 µM), usual class: activators; 0.31% of 410,000 active; also: nearly all actives have a fitted effect of over 65% in size
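Nrf2 activation is followed as ARE-luciferase induction in the AREc32 line after one day of compound treatment; luminescence is read with Steady-Glo.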
Rango dissoc inh: inhibitors of RanGTP-induced Rango-importin beta complex dissociation | Biochemical FRET Rango-importin beta, RanGTP-induced dissociation | Potency, µM (highest dose often 46.1 µM) | O95149+P62826 | 0.071% of 340,000 active; calls by dose curve; also: nearly all actives have a fitted effect of over 45% in size
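Rango FRET biosensor (snurportin-1 IBB flanked by N-terminal EYFP and C-terminal CFP10) at 0.1 uM, with 0.25 uM importin beta in PBS, 1mM DTT, 0.02% Tween-20, 0.1% BSA. 0.6 uM Ran, 2mM GTP and 0.2 uM RCC1 were then added for 45 min at room temperature. Inhibition read as loss of FRET rise.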
A549 viability: A549 cytotoxicity, counter-screen for Nrf2 inhibitors; Potency, µM (doses to about 46 µM), most hits filed as inhibitors; AID 504648; 0.16% of 390,000 active; A549 ARE-Fluc cells, CellTiter-Fluor viability, 18-24 h
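A549 ARE_Fluc cells in 5% FBS OPTI-MEM were exposed to compounds in concentration-response for 18-24 h at 37 deg C. Viability was read by CellTiter-Fluor fluorescence (Ex 405/Em 525) after 30 min, before the luciferase read.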
Rango complex inh: prevents formation of the Rango-importin beta complex. 0.031% of 340,000 active. Potency, µM (titrated, usually from 92.2 µM). AID 540263. Rango CFP/YFP FRET sensor + importin beta, 45 min; calls by dose curve; also: nearly all actives have a fitted effect of over 15% in size
Target sequence (Q14974 whole entry, looked up): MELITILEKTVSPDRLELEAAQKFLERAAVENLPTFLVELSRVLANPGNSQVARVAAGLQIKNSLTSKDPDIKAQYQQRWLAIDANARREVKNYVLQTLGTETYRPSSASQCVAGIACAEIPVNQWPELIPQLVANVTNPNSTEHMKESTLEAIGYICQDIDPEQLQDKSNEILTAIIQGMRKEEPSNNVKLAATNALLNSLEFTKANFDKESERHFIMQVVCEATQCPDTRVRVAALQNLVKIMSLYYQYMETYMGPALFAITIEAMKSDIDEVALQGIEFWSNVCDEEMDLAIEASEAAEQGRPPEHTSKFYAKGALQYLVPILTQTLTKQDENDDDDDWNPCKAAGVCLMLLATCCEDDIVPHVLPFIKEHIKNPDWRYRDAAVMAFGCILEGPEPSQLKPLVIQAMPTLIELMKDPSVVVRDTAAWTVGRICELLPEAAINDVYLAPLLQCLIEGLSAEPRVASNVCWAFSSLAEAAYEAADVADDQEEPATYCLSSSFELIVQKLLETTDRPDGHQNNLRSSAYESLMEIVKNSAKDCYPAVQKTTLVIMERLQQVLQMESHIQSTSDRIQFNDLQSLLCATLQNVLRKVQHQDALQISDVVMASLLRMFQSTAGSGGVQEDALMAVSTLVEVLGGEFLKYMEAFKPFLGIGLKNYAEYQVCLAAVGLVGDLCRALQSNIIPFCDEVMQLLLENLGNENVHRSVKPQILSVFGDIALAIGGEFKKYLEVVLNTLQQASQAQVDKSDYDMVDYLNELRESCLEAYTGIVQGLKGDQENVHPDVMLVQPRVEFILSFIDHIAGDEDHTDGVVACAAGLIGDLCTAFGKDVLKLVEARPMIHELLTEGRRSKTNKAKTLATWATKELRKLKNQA
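Inhibition scored from the CFP 486 nm/YFP 530 nm FRET ratio 45 min after adding 0.125 microM importin beta to 50 nM Rango biosensor preincubated 5 min with compound (room temperature, PBS with DTT, Tween-20, BSA). No-importin wells as positive control.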
Large screens that a line does not name were inactive. The list is not random: actives were taken first. Their share in the collection is about 2.3%. Unless noted, calls follow the shape of the dose curve; as a rule, active = well fitted curve in the direction sought with a large enough effect; inconclusive = small, poorly fitted or top-dose-only effect, or another doubt; inactive = no such curve, though single readings can be large; an effect the other way counts as inactive or inconclusive.

Cc1cc(-c2ccc(C)c(S(=O)(=O)N3CCC(C)CC3)c2)on1	Nrf2 inh inconclusive (no result: Rango dissoc inh, Rango complex inh)
CC(C)c1ccc(NC(=O)c2cc(Br)ccc2Br)cc1	Nrf2 ARE act 7.1µM, A549 viability inconclusive
CNC(=O)CSc1nc2cc(S(=O)(=O)Nc3ccc(OC)cc3)ccc2o1	none
COc1ccc(N/C=C2\C(=O)CCc3c2oc2cc(Cl)c(O)c(Cl)c32)cc1	Nrf2 ARE act 7.1µM
CCOC(=O)c1ccc(OCC(=O)c2ccc(O)cc2O)cc1	Nrf2 inh inconclusive
COc1ccc(CCN2C(=S)N(C)C(=O)C2CC(=O)Nc2ccc(OC)cc2)cc1 (centres undefined)	none
O=C(c1ccc(F)cc1)N1CCC2(CC1)NCCc1[nH]cnc12	none
Cc1ccc(S(=O)(=O)NCCC2=CCCCC2)cc1C(N)=O	Nrf2 inh 10µM
CN(NC(=O)c1ccc(Cl)cc1)c1nc(-c2ccccc2)nnc1C(F)(F)F	Nrf2 inh 23.1µM
O=C(CSc1ccc(-c2ccco2)nn1)N1CCCCC1	Nrf2 inh inconclusive, Nrf2 ARE act inconclusive
O=C(C1=C[C@H](c2ccc3c(c2)OCO3)C[C@H](OCc2ccc(CO)cc2)O1)N1CCN(Cc2ccc3c(c2)OCO3)CC1	Nrf2 inh 21µM
CCOC(=O)c1c(Nc2cc(C)cc(C)c2)nnc(-c2ccccc2)c1-c1ccccc1	none (no result: Rango dissoc inh, Rango complex inh)
Cn1c(=O)n(C)c2cc([N+](=O)[O-])c(N3CCN(C(=O)c4ccccc4Br)CC3)cc21	Nrf2 inh 18.4µM, A549 viability inconclusive
CC[n+]1c(/C=C(/C)SC)sc2ccccc21	Nrf2 inh inconclusive, A549 viability inconclusive
COc1ccc(-c2n[nH]c(C(F)(F)F)c2-c2cc3ccccc3o2)c(O)c1	Nrf2 inh 16.4µM, A549 viability 16.4µM
COc1ccc(C2Nc3ccccc3C(=O)N2C2CCCC2)cc1COc1ccc(NC(C)=O)cc1 (centres undefined)	none (no result: Nrf2 ARE act, Rango dissoc inh, Rango complex inh)
O=c1[nH]c2cc([N+](=O)[O-])c(NCCO)c([N+](=O)[O-])c2[nH]1	A549 viability 13µM
COc1ccc(C(=O)NCCn2cc(SCc3cc(C)ccc3C)c3ccccc32)cc1	Nrf2 inh 18µM, A549 viability inconclusive (no result: Rango dissoc inh, Rango complex inh)
COc1cccc(CNC(=O)Cc2c(C)c3c(cc(C)c4c(C)c(C)oc43)oc2=O)c1	none (no result: Rango dissoc inh, Rango complex inh)
C[C@H](CO)N1C[C@H](C)[C@@H](CN(C)Cc2ccc(Cl)c(Cl)c2)Oc2c(NC(=O)CCC(F)(F)F)cccc2C1=O	Nrf2 inh 18µM
Clc1ccc2c(N/N=C/c3ccccc3Br)ccnc2c1	Nrf2 inh 10.3µM, A549 viability inconclusive
CN(C(=O)COC(=O)c1ccc(-c2ccc(O)cc2)cc1)C1CCS(=O)(=O)C1 (centres undefined)	Rango complex inh inconclusive
COC(=O)c1c(-c2ccc(F)cc2)csc1NC(=O)C1CCCO1 (centres undefined)	Nrf2 inh 18µM
CC[n+]1c(/C=C/Nc2ccccc2)sc2ccccc21	none
CC(=O)N1CCc2cc(S(=O)(=O)NCCC(=O)NC3CCCCCC3)ccc21	none
Cc1ccc(-c2csc3ncnc(Sc4nnc(CN5CCCCCC5=O)o4)c23)cc1	Nrf2 inh 15µM, Nrf2 ARE act inconclusive, A549 viability inconclusive
CCSc1nnc(NC(=O)C(C(F)(F)F)C(F)(F)F)s1	Nrf2 ARE act inconclusive
Cc1ccc(S(=O)(=O)Nc2cc(Cl)c(O)c3ncccc23)cc1	Nrf2 inh 21µM
Cc1[nH]c2ccccc2c1-c1csc(N)n1	Nrf2 inh inconclusive, Rango complex inh inconclusive
C[C@H](CO)N1C[C@H](C)[C@@H](CN(C)CC2CCCCC2)Oc2c(NC(=O)Cc3ccccc3)cccc2C1=O	Nrf2 inh 23µM
Cc1ccc(CN(Cc2ccco2)C(=O)COc2ccc(C(C)C)cc2)cc1	Nrf2 inh 18.4µM (no result: Rango dissoc inh, Rango complex inh)
CCOC(=O)/C(=N\Nc1ccc(Cl)cc1)c1csc(Nc2ccccc2)n1	Nrf2 inh 16µM, Rango dissoc inh inconclusive, A549 viability inconclusive, Rango complex inh inconclusive
Cc1noc(C)c1COc1cccc(C(=O)Nc2ccc(Br)cc2F)c1	Nrf2 inh 23µM, A549 viability inconclusive
Cc1noc(C)c1COC(=O)c1ccccc1Sc1ccccc1C#N	Nrf2 inh 18µM
O=C(CCc1nc2ccccc2c(=O)[nH]1)Nc1nc(-c2cccs2)cs1	Nrf2 ARE act 10µM
Oc1ccc2c(c1)oc1cc(O)ccc12	Nrf2 inh inconclusive, Nrf2 ARE act 12.6µM
O=C(NCc1ccccc1F)C(=O)NCC(c1ccco1)S(=O)(=O)c1cccs1 (centres undefined)	none (no result: Nrf2 inh, Rango dissoc inh, Rango complex inh)
O=C1C2CC=CCC2C(=O)N1c1ccc(Cc2ccncc2)cc1 (centres undefined)	Nrf2 inh 9.2µM, Rango complex inh inconclusive
CN1CCN(C(=O)CCN2C(=O)/C(=C\c3ccc(Cl)cc3Cl)SC2=S)CC1	Nrf2 inh inconclusive, Nrf2 ARE act 13µM, A549 viability 7.3µM
Cc1nn2c3c(cnc2c1-c1ccccc1)C(=O)CC(c1ccco1)C3 (centres undefined)	Nrf2 ARE act 1.3µM, Rango complex inh inconclusive
Cc1csc2ncc(C(=O)NCc3ccco3)c(=O)n12	Nrf2 ARE act 11.2µM
Cn1nc(C(=O)NCc2ccc(F)cc2)c2c1-c1ccccc1S(=O)(=O)C2	Nrf2 inh 10µM
CCCCN1C[C@H](COC(=O)CCC)Oc2cccc(F)c2S1(=O)=O	none
O=c1[nH]c(/C=C/c2ccccc2[N+](=O)[O-])nc2ccccc12	Nrf2 ARE act 1.3µM
O=S(=O)(c1ccc(Cl)cc1)c1nc(-c2cccs2)oc1SCc1ccc(F)cc1	none (no result: Rango dissoc inh, Rango complex inh)
Cc1ccc(NC(=O)c2cc(S(=O)(=O)NCCC3=CCCCC3)ccc2F)cc1F	Nrf2 inh 10µM, A549 viability inconclusive
CCOC(=O)C1CCCN(C(=O)c2ccc3c(c2)N(C)C(=O)/C(=C/c2ccccc2Cl)S3)C1 (centres undefined)	Nrf2 inh 23.1µM
Cc1cc(C(=O)N/N=C/c2c3ccccc3cc3ccccc23)n[nH]1	Rango dissoc inh inconclusive, Rango complex inh inconclusive
NS(=O)(=O)c1ccc(N/N=C/c2ccc[nH]2)c([N+](=O)[O-])c1	Nrf2 inh 8.2µM
CC(C)CC(=O)NC(NC(=S)Nc1cccc2cccnc12)C(Cl)(Cl)Cl (centres undefined)	Nrf2 inh 20.6µM
COc1ccc(Br)cc1CN(C)C(=O)C1=CC=CN2CCS(=O)(=O)N=C12	Nrf2 inh 16µM
